Hits are enriched below; roughly 10% of the tested compounds scored in any of these assays.
SW480 rerep: DNA re-replication induction in SW480 cells; SW480 DNA re-replication, Hoechst DNA content imaging, 48 h; Potency, µM (doses to about 46.1 µM), usual class: activators; hit rate 1.8% among 340,000; also: nearly all actives have a fitted effect of over 55% in size
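First, 250 cells per well were seeded. Next, compound or vehicle (23 nL) was pinned in, plates sat 48 hr at 37 C. Finally Hoechst was added for 40 min before fluorescence scanning.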
ELG1 repair inh: inhibitors of ELG1-dependent DNA repair in HEK293T cells; Potency, µM (highest dose often 46.1 µM), actives largely listed as inhibitors; hit rate 2.3% among 330,000; AID 504467; HEK293T ELG1-luciferase reporter, luminescence, 16 h; DNA damage induced by 5-fluorouridine; also: nearly all actives have a fitted effect of over 55% in size
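DMSO vehicle served as the neutral condition. Each well held 2,000 cells given 5-fluorouridine plus compound; after 16 hr at 37 °C/5% CO2, ONE-Glo was added and luciferase measured 30 min later.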
RORg inh: ROR gamma (mouse) transcription inhibition. P51450. hit rate 5.4% among 310,000. Potency, µM (top dose mostly 53.6 µM), usual class: inhibitors. Drosophila S2 Gal4-RORgamma UAS-luciferase reporter, 20 h; also: nearly all actives have a fitted effect of over 60% in size
Target sequence (P51450 whole entry, looked up, the tested form may be a part): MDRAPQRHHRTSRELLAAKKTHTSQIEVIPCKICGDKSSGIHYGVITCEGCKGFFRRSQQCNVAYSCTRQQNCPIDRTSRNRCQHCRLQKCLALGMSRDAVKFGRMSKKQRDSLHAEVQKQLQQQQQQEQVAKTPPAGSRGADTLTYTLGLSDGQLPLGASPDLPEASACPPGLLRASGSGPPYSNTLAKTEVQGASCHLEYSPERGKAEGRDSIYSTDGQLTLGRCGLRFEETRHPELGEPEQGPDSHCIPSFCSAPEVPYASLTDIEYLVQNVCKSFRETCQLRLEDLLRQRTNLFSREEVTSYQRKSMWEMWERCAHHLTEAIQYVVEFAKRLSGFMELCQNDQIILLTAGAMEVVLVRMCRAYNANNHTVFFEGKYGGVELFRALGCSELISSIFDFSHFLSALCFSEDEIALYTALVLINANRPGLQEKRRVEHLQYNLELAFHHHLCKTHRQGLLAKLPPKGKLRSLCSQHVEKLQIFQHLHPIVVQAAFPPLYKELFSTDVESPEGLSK
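Stably transfected Drosophila Schneider cells are the test system, with ROR gamma fused to Gal4 and luciferase under UAS control; luminescence is read after 20 hr of 700 uM copper sulfate induction at ambient temperature.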
MCF10A rerep: induces DNA re-replication in MCF 10a normal breast cells | hit rate 2.9% among 350,000 | Potency, µM (titrated, usually from 46.1 µM), actives largely listed as activators | MCF 10A DNA re-replication, Hoechst nuclear intensity, 48 h; also: nearly all actives have a fitted effect of over 50% in size
VP16 counter: counter-screen for ROR gamma inhibitors: Gal4-VP16 reporter | Drosophila S2 Gal4-VP16 UAS-luciferase, luminescence, 20 h | Potency, µM (titrated, usually from 53.6 µM), usual class: inhibitors | hit rate 3.5% among 310,000 | AID 2546;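 also: Gal4-VP16 expression switched on by copper sulfate through the metallothionein promoter; nearly all actives have a fitted effect of over 50% in size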
A number is an active result; – = inactive; ? = inconclusive; · = no result given; ! = a repeat was not active; [ ] = another dose, or the depositor's remark. Calls follow the shape of the dose curve; as a rule, active = well fitted curve in the direction sought with a large enough effect; inconclusive = small, poorly fitted or top-dose-only effect, or another doubt; inactive = no such curve, though single readings can be large; an effect the other way counts as inactive or inconclusive.

SMILES | SW480 rerep | ELG1 repair inh | RORg inh | MCF10A rerep | VP16 counter
CCC1CO1 (stereo unspecified) | · | · | – | · | –
C/C(=N\NC(=O)CSc1nc2ccccc2o1)c1ccc(O)cc1 | – | ? | 11.2µM | – | –
O=C(c1ccc2c(=O)n(Cc3ccc4c(c3)OCO4)c(=S)[nH]c2c1)N1CCCCC1 | – | – | ? | – | –
O=C(/C=C/c1ccccc1)Nc1ccc2c(c1)OCCO2 | – | ? | 10µM | – | 13µM
CCOC(=O)c1c(NC(=O)c2ccccc2Cl)sc2c1CCc1ccccc1-2 | – | – | – | 16.4µM | –
COc1ccccc1/C=C/C(=O)N1CCN(S(=O)(=O)c2cccs2)CC1 | – | 21µM | · | – | ·
CCCCCCC[C@@H](C/C=C/CCC(=O)O)OC | – | – | · | – | ·
OCCN1CCN(c2cc(C(F)(F)F)nc3c(F)cccc23)CC1 | – | – | – | – | –
C=CCN(CC=C)C(=S)Nc1cc(Cl)ccc1OC | – | – | ? | – | –
COc1cccc(C2=CC(c3cccs3)n3nnnc3N2)c1 (stereo unspecified) | 5.8µM | – | – | 4.1µM | –
CCOC(=O)c1ncccc1NC(=O)CC(=O)Nc1cccnc1C(=O)OCC | ? | · | · | – | ·
CC(C)(C)C(=O)Nc1ccc(NC(=O)c2ccco2)nc1 | – | ? | 0.2µM | – | 0.56µM
C=CCNc1oc(/C=C/c2ccccc2)nc1C#N | 20.6µM | ? | ? | 8.2µM | –
Clc1ccc(N2CCN(/N=C/c3ccncc3)CC2)cc1 | – | 21µM | – | – | ?
CCOc1ccc2c(c1)[nH]c(=S)n2C | – | ? | 8.9µM | – | ?
COc1cc2c(c3ccccc13)CCCC2=O | – | · | · | – | ·
COc1cc(CCCN2C(=S)NC[C@@H]2CC2CCCCC2)cc(OC)c1OC | ? | – | 3.98µM | ? | ?
COC(=O)c1sccc1NC(=S)Nc1ccc(F)cc1 | – | – | 12.6µM | – | ?
CC(=O)c1ccc(NC(=S)NC(=O)/C=C/c2ccco2)cc1 | – | ? | –[1.91 µM] | – | ?
Cc1ccc(CN2CCNC(=O)C2CC(=O)N(C)C2CCCCC2)cc1 (stereo unspecified) | – | – | – | – | –
Cc1ccc(N(CC(O)CN2CCCCC2)S(=O)(=O)c2ccccc2)cc1 (stereo unspecified) | – | – | – | – | –
Cc1cc(C)c(NC(=S)N(C)C)c(C)c1 | – | ? | – | – | –
COc1c(Cl)cc(Cl)cc1/C=N/NC(=O)c1nnn(-c2nonc2N)c1CN1CCC(C)CC1 | ? | – | – | 5.8µM | –
N[C@@H](Cc1ccccc1)C(=O)N1CCC(C(=O)N[C@@H](Cc2c[nH]c3ccccc23)C(=O)O)CC1 | – | – | – | – | –
CC(C)Oc1ccc(S(=O)(=O)N2CCOCC2)cc1NC(=O)Cc1c(F)cccc1Cl | – | – | · | – | ·
SMILES | SW480 rerep | ELG1 repair inh | RORg inh | MCF10A rerep | VP16 counter
Cc1sc2nc(C3CC3)nc(N3CCN(S(=O)(=O)c4ccc(F)cc4)CC3)c2c1C | ? | ? | – | ? | –
O=C(N/N=C/c1ccc(Br)s1)c1ccccn1 | – | ? | ? | – | 3.98µM
CCCc1nc2ccccc2c(=O)n1/N=C/c1ccccc1O | ? | ? | 2.5µM | ? | 10µM
O=c1cc(-c2ccccc2[N+](=O)[O-])oc2ccccc12 | ? | – | – | 5.2µM | –
O=C(Nc1ccc(NC(=S)NC(=O)c2ccco2)cc1)c1ccccc1 | – | ? | ? | – | –
COC(=O)c1nc2nc(-c3cccs3)cc(C(F)(F)F)n2n1 | 0.52µM | – | – | – | –
COc1ccc(-c2csc(NC(=S)NC(=O)c3ccccc3)n2)cc1Br | – | ? | – | ? | –
Cc1cccnc1N(C(=O)Nc1cccc(Cl)c1)C1=NCC(C)(C)S1 | – | – | 11.2µM | – | –
COc1cccc(C(=O)OCC(=O)Nc2cc(C)c(C)cc2[N+](=O)[O-])c1 | ? | – | – | – | –
O=C(O)/C=C\C(=O)Nc1ccccc1C#Cc1ccc(Br)cc1 | ? | ? | ? | 18µM | –
COc1ccc(-c2oc3ccccc3c2C#Cc2cncn2C)cc1 | ? | ? | · | 18µM | ·
COCCn1c(N)c(C(=O)NCC2CCCO2)c2nc3ccccc3nc21 (stereo unspecified) | 10µM | ? | – | ? | –
Cc1ccc(C)c(NC(=S)c2ccc3ccccc3n2)c1 | – | ? | 2µM | – | 5.6µM
CC(C)(C)NC(=S)NCCc1ccccc1 | – | ? | 6.3µM | – | 7.1µM
O=C(OCCCOC(=O)c1ccc([N+](=O)[O-])o1)c1ccc([N+](=O)[O-])o1 | – | – | · | – | ·
CCOC(=O)[C@H]1[C@H]2COc3ccc(Br)cc3[C@@H]2N2C(=O)[C@H](C)NC(=O)[C@@]12C | – | – | · | – | ·
O=C(Nc1ccc2nc(SCc3ccc(Cl)cc3)sc2c1)c1ccccc1C(=O)N1CCOCC1 | – | ? | – | 6.5µM | –
COc1ccc(/C=c2/sc3n(c2=O)C(c2ccccc2OC)C2=C(N=3)c3ccccc3CC2)cc1O (stereo unspecified) | 5.2µM | ? | – | 18µM | –
O=C(O)C1CCCCC1C(=O)NCc1ccccn1 (stereo unspecified) | – | – | – | – | –
CCn1nc(NS(=O)(=O)c2ccccc2)c2cc3cccc(C)c3nc21 | – | – | – | ? | ?
CC1SC(=S)N(c2ccc(N(C)C)cc2)C1=O (stereo unspecified) | – | – | 11µM | – | 13µM
CC(=NNC(=O)c1ccncc1)c1cccc(Br)c1 | – | · | · | – | ·
Cc1nc(NCc2ccccc2)c2nc(-c3ccccc3)n(CCN3CCCCC3)c2n1 | · | · | 11µM | · | –
O=C(NCc1ccccn1)c1cc(-c2ccccc2)nc2ccccc12 | ? | ? | – | – | –
O=C(N/N=C/c1ccc(N2CCOCC2)o1)c1cccc(F)c1 | ? | – | 11µM | ? | 13µM
SMILES | SW480 rerep | ELG1 repair inh | RORg inh | MCF10A rerep | VP16 counter
CCOC(=O)c1sc(N)c(C(=O)OCC)c1COC(=O)C1CC(=O)N(Cc2ccco2)C1 (stereo unspecified) | – | ? | – | – | –
CON/C=N/C(=S)Nc1ncc(C(F)(F)F)cc1Cl | – | – | 0.562µM | – | ?
COCCNC(=S)N/N=C/c1ccc(N2CCOCC2)cc1 | ? | – | ? | – | 20µM
CC(=O)[C@]1(O)Cc2c(O)c3c(c(O)c2[C@@H](O[C@H]2C[C@H](N)[C@H](O)[C@H](C)O2)C1)C(=O)c1c(O)cccc1C3=O | – | · | 3.5µM | – | 7.1µM
CC1CC(C)CN(C(=O)c2ccc3c(=O)n(Cc4ccc5c(c4)OCO5)c(=S)[nH]c3c2)C1 (stereo unspecified) | – | ? | 3.5µM | – | 10µM
Cc1nc(-c2cccc(NC(=O)COc3ccc(Cl)cc3)c2)cs1 | – | – | – | – | –
